Experimental data from PubChem BioAssay (Tox21).
Records with an inconclusive call do not appear. Active and inactive are the calls of the source. Unless noted, the call rests on the fitted dose curve; in most records, active means well fitted curve in the direction sought with a large enough effect in the repeat runs; inconclusive means weak or mixed curves; inactive means no such curve, though single readings can be large; an effect the other way counts as inactive or inconclusive.

What was measured:
[1] = qHTS assay to identify aromatase inhibitors - cell viability counter screen (AID 743084);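 further: cells stimulated with testosterone during compound exposure; nearly all actives have a fitted effect of over 55% in size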
[2] = target: Aryl hydrocarbon receptor (Homo sapiens) (UniProt P35869); experiment: qHTS assay to identify small molecule that activate the aryl hydrocarbon receptor (AhR) signaling pathway (AID 743085);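 further: HG2L7.5c1 human HepG2 liver cells with stably integrated DRE-driven firefly reporter; series mostly up to about 70 µM; nearly all actives have a fitted effect of over 15% in size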
Summary of the method: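 HepG2 cells stably carrying a 20-DRE firefly luciferase reporter (HG2L7.5c1) treated with compound for 24 hr at 37C. Luciferase read by ONE-Glo luminescence, with CellTiter-Fluor viability read first.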

[3] = qHTS assay to identify small molecule that activate the aryl hydrocarbon receptor (AhR) signaling pathway - cell viability counter screen (AID 743086);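 further: HepG2 liver cells carrying the AhR DRE luciferase reporter; series mostly up to about 70 µM; nearly all actives have a fitted effect of over 45% in size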
Summary of the method: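 HepG2-AhR-luc (HG2L7.5c1) cells, 4000/well, treated 24 h at 37 C with compound; viability measured as CellTiter-Fluor fluorescence after 30 min in the same wells as the luciferase read.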

[4] = target: Peroxisome proliferator-activated receptor gamma (Homo sapiens) (UniProt P37231); experiment: qHTS assay to identify small molecule agonists of the peroxisome proliferator-activated receptor gamma (PPARg) signaling pathway (AID 743094; active means well fitted activation curve with a large enough effect in the signal ratio in the repeat runs, not every such curve was filed as active; the % refers to the signal ratio)
Summary of the method: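 Agonism was assessed in a beta-lactamase reporter system, HEK293H cells with a stably integrated UAS-bla construct under PPARg control; the 17 h treatment at 37C preceded a 1 h room-temperature FRET substrate read.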

[5] = target: Peroxisome proliferator-activated receptor gamma (Homo sapiens) (UniProt P37231); experiment: qHTS assay to identify small molecule antagonists of the peroxisome proliferator-activated receptor gamma (PPARg) signaling pathway (AID 743191; calls by dose curve; further: series mostly up to about 63 µM; nearly all actives have a fitted effect of over 30% in size)
Summary of the method: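 GeneBLAzer PPARg UAS-bla HEK293H cells, 5 h post-plating, exposed to compounds 17 h at 37C. LiveBLAzer B/G FRET substrate added for 1 h at room temperature; beta-lactamase reporter read by fluorescence intensity.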

[6] = qHTS assay to identify small molecule antagonists of the peroxisome proliferator-activated receptor gamma (PPARg) signaling pathway - cell viability counter screen (AID 743194); further: nearly all actives have a fitted effect of over 55% in size
Summary of the method: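 Cytotoxicity counter screen in PPARg-bla HEK293H cells, same wells as reporter assay. Compounds plus 50 nM rosiglitazone (final) for 17 h at 37 C, then viability read by CellTiter-Glo luminescence.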

[7] = qHTS assay for small molecule agonists of the antioxidant response element (ARE) signaling pathway (AID 743202; active means well fitted activation curve with a large enough effect in the signal ratio in the repeat runs, not every such curve was filed as active; the % refers to the signal ratio)
Summary of the method: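 HepG2 ARE-bla cells; 16 h treatment at 37 C; FRET-based beta-lactamase fluorescence read after 2 h substrate incubation at room temperature.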

[8] = qHTS assay for small molecule agonists of the antioxidant response element (ARE) signaling pathway - cell viability counter screen (AID 743203; calls by dose curve; further: nearly all actives have a fitted effect of over 55% in size)
Summary of the method: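 ATP content via CellTiter-Glo luminescence served as the viability measure. Cells: ARE-bla HepG2, 2,000 per well. Exposure: 16 hrs, 37C/5% CO2.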

[9] = qHTS assay for small molecule activators of the heat shock response signaling pathway (AID 743210; active means well fitted activation curve with a large enough effect in the signal ratio in the repeat runs, with a control signal flat, not every such curve was filed as active; the % refers to the signal ratio;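 further: HeLa cells with beta-lactamase reporter driven by heat shock elements; series mostly up to about 63 µM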)
Summary of the method: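 Following overnight attachment, HSE-bla HeLa cells received test compounds for 5 h at 37 C; beta-lactamase activity was then detected via FRET substrate fluorescence.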

[10] = qHTS assay to identify small molecule antagonists of the peroxisome proliferator-activated receptor delta (PPARd) signaling pathway - cell viability counter screen (AID 743213); further: nearly all actives have a fitted effect of over 50% in size
Summary of the method: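 In this counter screen, HEK293H cells carrying a UAS-beta-lactamase reporter are co-treated with test compounds and 300 nM L165041 (final) for 17 h at 37 C; cell viability is quantified by CellTiter-Glo luminescence.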

[11] = target: Bile acid receptor (Homo sapiens) (UniProt Q96RI1); experiment: qHTS assay to identify small molecule antagonists of the farnesoid-X-receptor (FXR) signaling pathway (AID 743217; active means well fitted inhibition curve with a large enough effect in the signal ratio in the repeat runs, not every such curve was filed as active; the % refers to the signal ratio)
Summary of the method: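 Test compounds are pin-transferred onto FXR-bla HEK 293T cells, then chenodeoxycholic acid is added at 50 uM final. After 16 h at 37 °C, LiveBLAzer B/G substrate is applied for 2 h at room temperature and fluorescence read.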

[12] = qHTS assay to identify small molecule agonists of the farnesoid-X-receptor (FXR) signaling pathway - cell viability counter screen (AID 743218); further: nearly all actives have a fitted effect of over 45% in size
Summary of the method: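 Quantitative HTS counter screen measuring ATP-based viability via CellTiter-Glo luminescence in HEK 293T cells carrying a UAS-driven beta-lactamase reporter, after 16 h compound exposure at 37 C.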

[13] = target: Bile acid receptor (Homo sapiens) (UniProt Q96RI1); experiment: qHTS assay to identify small molecule agonists of the farnesoid-X-receptor (FXR) signaling pathway (AID 743220; active means well fitted activation curve with a large enough effect in the signal ratio in the repeat runs, not every such curve was filed as active; the % refers to the signal ratio)
Summary of the method: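 FXR-UAS-bla HEK 293T cells carrying a UAS-driven beta-lactamase reporter were plated for 5 h at 37C/5% CO2, then exposed to DMSO-dissolved Tox21 10K compounds for 16 h at 37C. A LiveBLAzer B/G FRET substrate was loaded for 2 h at room temperature before fluorescence reading.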

[14] = qHTS assay to identify small molecule antagonists of the farnesoid-X-receptor (FXR) signaling pathway - cell viability counter screen (AID 743221; active means well fitted cell-killing curve with a large enough effect in the repeat runs, not every such curve was filed as active; further: nearly all actives have a fitted effect of over 50% in size)
Summary of the method: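 GeneBLAzer FXR-UAS-bla HEK 293T cells, compound plus chenodeoxycholic acid (50 uM final), 16 h at 37 C. CellTiter-Glo added to the same wells after the beta-lactamase read; luminescence read after 30 min at room temperature as viability.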

[15] = qHTS assay for small molecule activators of the heat shock response signaling pathway - cell viability counter screen (AID 743209); further: nearly all actives have a fitted effect of over 50% in size
Summary of the method: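 Compounds dissolved in DMSO were added to overnight-plated HSE-bla HeLa cells and left 5 h at 37 C. Cell viability was quantified by luminescence using CellTiter-Glo.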

[16] = qHTS assay to identify small molecule agonists of the peroxisome proliferator-activated receptor delta (PPARd) signaling pathway - cell viability counter screen (AID 743211); further: nearly all actives have a fitted effect of over 55% in size
Summary of the method: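 PPARd-bla HEK293H cells (3000/well) were pre-incubated 5 h at 37 C, then exposed to compound for 17 h at 37 C. After 2 h with LiveBLAzer substrate, CellTiter-Glo was added to the same wells; luminescence read after 30 min at room temperature.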

[17] = target: Peroxisome proliferator-activated receptor delta (Homo sapiens) (UniProt Q03181); experiment: qHTS assay to identify small molecule agonists of the peroxisome proliferator-activated receptor delta (PPARd) signaling pathway (AID 743212; calls by dose curve)
Summary of the method: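 Tox21 library screened in GeneBLAzer PPARd UAS-bla HEK293H cells. After compound treatment at 37 C, a FRET-based beta-lactamase substrate was applied for 2 h and fluorescence recorded.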

[18] = target: Peroxisome proliferator-activated receptor delta (Homo sapiens) (UniProt Q03181); experiment: qHTS assay to identify small molecule antagonists of the peroxisome proliferator-activated receptor delta (PPARd) signaling pathway (AID 743215; active means well fitted inhibition curve with a large enough effect in the signal ratio in the repeat runs, not every such curve was filed as active; the % refers to the signal ratio;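 further: cells stimulated with agonist L165041 at 300 nM final during compound exposure; series mostly up to about 62 µM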)
Summary of the method: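 Here, a reporter line (HEK293H, beta-lactamase under a UAS) measures PPARd signaling. Compounds are tested against agonist L165041 at 300 nM final concentration over 17 h at 37 C, with fluorescence read after substrate.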

[19] = target: Vitamin D3 receptor (Homo sapiens) (UniProt P11473); experiment: qHTS assay to identify small molecule agonists of the vitamin D receptor (VDR) signaling pathway (AID 743222; calls by dose curve)
Summary of the method: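 Tox21 cell reporter format: VDR-bla line, 16 h compound exposure in 5% CO2 at 37C, then fluorescence intensity after 2 h with LiveBLAzer B/G FRET substrate.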

[20] = target: Vitamin D3 receptor (Homo sapiens) (UniProt P11473); experiment: qHTS assay to identify small molecule antagonists of the vitamin D receptor (VDR) signaling pathway (AID 743223; active means well fitted inhibition curve with a large enough effect in the signal ratio in the repeat runs, not every such curve was filed as active; the % refers to the signal ratio)
Summary of the method: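 VDR-bla cells were treated with compound plus 3 nM final 1alpha,25-dihydroxyvitamin D3 for 16 h at 37C. Beta-lactamase reporter read by B/G FRET substrate fluorescence after 2 h at room temperature. qHTS format.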

Measured: Potency

Vitamin D3 receptor (Homo sapiens), sequence (P11473 whole entry, looked up): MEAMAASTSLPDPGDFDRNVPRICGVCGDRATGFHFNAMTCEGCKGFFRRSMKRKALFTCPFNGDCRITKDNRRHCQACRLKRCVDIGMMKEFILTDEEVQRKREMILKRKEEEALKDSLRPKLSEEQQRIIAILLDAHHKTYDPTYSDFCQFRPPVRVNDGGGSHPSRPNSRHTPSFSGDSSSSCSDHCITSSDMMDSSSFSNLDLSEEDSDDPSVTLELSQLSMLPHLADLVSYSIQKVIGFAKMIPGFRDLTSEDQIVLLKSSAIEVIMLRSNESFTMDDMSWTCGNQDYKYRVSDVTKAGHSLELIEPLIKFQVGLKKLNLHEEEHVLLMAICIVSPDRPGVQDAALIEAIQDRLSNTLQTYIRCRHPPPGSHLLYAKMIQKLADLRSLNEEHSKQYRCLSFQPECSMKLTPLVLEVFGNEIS
Peroxisome proliferator-activated receptor gamma (Homo sapiens), sequence (P37231 whole entry, looked up): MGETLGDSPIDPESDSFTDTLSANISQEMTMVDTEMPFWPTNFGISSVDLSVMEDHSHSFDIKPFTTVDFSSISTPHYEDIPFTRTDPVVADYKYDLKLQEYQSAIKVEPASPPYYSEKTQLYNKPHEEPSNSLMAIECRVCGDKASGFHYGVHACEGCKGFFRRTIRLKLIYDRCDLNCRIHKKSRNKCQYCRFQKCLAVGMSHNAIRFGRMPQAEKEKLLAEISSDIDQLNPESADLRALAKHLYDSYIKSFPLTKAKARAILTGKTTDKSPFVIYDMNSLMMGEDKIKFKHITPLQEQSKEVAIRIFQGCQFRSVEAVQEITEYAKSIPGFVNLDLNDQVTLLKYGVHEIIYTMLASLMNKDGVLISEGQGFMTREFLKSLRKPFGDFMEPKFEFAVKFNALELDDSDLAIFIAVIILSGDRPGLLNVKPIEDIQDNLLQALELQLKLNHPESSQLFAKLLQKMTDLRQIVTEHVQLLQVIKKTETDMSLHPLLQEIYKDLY
Aryl hydrocarbon receptor (Homo sapiens), sequence (P35869 whole entry, looked up): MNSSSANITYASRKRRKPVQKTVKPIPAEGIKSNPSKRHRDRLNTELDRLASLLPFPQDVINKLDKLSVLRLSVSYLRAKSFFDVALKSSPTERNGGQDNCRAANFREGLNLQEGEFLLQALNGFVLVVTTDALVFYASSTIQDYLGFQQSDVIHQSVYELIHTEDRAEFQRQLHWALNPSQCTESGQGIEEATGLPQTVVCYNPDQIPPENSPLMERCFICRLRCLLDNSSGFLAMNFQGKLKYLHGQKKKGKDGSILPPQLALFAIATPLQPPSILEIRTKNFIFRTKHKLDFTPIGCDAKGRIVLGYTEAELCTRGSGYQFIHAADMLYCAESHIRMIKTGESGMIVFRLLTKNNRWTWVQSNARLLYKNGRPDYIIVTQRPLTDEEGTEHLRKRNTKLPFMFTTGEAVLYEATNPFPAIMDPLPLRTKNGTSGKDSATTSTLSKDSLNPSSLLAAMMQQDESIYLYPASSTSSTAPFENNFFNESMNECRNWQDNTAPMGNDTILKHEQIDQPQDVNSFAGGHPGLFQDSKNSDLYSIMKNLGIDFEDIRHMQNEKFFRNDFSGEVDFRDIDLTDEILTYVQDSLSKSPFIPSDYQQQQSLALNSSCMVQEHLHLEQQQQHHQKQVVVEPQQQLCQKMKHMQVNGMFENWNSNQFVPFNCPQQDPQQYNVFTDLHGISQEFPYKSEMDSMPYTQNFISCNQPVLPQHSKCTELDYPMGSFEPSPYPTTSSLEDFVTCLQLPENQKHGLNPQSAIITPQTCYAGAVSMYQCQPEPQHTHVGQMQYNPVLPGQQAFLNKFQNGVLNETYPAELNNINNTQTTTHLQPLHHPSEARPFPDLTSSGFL
Peroxisome proliferator-activated receptor delta (Homo sapiens), sequence (Q03181 whole entry, looked up): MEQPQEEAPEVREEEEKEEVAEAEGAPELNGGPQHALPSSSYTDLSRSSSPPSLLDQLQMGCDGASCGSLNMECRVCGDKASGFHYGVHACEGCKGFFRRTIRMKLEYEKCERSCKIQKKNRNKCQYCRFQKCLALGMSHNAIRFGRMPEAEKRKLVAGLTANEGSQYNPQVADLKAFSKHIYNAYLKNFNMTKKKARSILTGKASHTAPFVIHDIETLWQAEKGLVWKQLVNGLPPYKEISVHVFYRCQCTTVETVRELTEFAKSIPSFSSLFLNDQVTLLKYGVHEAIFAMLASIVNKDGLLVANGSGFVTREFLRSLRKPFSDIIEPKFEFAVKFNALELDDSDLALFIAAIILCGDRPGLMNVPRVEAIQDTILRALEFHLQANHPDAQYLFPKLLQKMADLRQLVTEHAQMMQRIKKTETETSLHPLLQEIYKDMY
Bile acid receptor (Homo sapiens), sequence (Q96RI1 whole entry, looked up): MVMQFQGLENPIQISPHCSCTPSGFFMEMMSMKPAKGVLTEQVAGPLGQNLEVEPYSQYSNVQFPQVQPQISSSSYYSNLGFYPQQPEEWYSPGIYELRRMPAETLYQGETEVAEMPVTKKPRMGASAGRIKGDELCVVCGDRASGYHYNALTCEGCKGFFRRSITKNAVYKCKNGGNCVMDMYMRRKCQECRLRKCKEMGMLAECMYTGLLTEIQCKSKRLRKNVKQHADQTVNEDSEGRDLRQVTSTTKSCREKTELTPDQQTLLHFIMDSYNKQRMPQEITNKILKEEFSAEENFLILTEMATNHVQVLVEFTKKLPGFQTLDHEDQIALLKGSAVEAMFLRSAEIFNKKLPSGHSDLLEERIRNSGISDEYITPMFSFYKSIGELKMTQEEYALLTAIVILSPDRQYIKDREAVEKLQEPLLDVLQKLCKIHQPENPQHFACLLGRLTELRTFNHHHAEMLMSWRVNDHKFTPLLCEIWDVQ

CCn1cc(C(=O)O)c(=O)c2cnc(N3CCNCC3)nc21
inactive: [1] | [2] | [3] | [4] | [5] | [6] | [7] | [8] | [9] | [10] | [11] | [12] | [13] | [14]

OCCNCc1ccccc1
inactive: [1] | [2] | [3] | [4] | [5] | [6] | [7] | [8] | [15] | [9] | [16] | [17] | [10] | [18] | [14] | [19]

CCCCCCCCO[C@@H]1O[C@H](CO)[C@@H](O)[C@H](O)[C@H]1O
inactive: [1] | [2] | [3] | [4] | [5] | [6] | [7] | [8] | [15] | [9] | [16] | [17] | [10] | [11] | [12] | [13] | [14] | [19]

Cc1cccc(C)c1NC(=O)CN(CC(=O)O)CC(=O)O
inactive: [1] | [2] | [3] | [4] | [5] | [6] | [7] | [8] | [9] | [16] | [17] | [18] | [11] | [12] | [13] | [14] | [19]

CCCCOC(=O)CCCCCCCC(=O)OCCCC
inactive: [1] | [2] | [3] | [4] | [5] | [6] | [8] | [15] | [9] | [16] | [17] | [10] | [11] | [13] | [14] | [19]

C[N+](C)(C)CCOC(=O)CCC(=O)OCC[N+](C)(C)C
inactive: [1] | [2] | [3] | [4] | [5] | [6] | [7] | [8] | [15] | [9] | [12] | [14]

CCCCCCCCCCO[C@@H]1O[C@H](CO)[C@@H](O)[C@H](O)[C@H]1O
inactive: [1] | [2] | [3] | [4] | [5] | [6] | [8] | [9] | [16] | [17] | [18] | [12] | [14] | [19] | [20]

CC(COCCO)OCCO (stereo not given)
inactive: [1] | [2] | [3] | [4] | [5] | [6] | [8] | [15] | [9] | [16] | [10] | [11] | [12] | [13] | [14] | [19] | [20]
